Bioassay records deposited in PubChem BioAssay by Broad Institute.
Shown are actives, neighbours in structure and some others; about 3% of the full set was active somewhere.
esBAF inh – inhibitors of esBAF chromatin remodeling in mouse ES cells | reporter increase, % at 12.5 µM | Bmi1-luciferase knock-in reporter, 24 h; 100% = twice the neutral-well signal | hit rate 2% among 350,000; in the data active = activation above about 40%;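 also: a rise in the Bmi1 reporter signal indicates esBAF inhibition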
MITF act – activators of MITF-driven TRPM1 promoter activity in SK-MEL-5 cells; activation, % at 12.5 µM; AID 588334; hit rate 0.75% among 300,000; SK-MEL-5 TRPM1-promoter luciferase, 24 h; % of positive control, neutral wells = 0;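 active = mean activation of at least 80% with every replicate also reaching 80%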
Statin myotox sup – suppressors of simvastatin-induced myotoxicity in C2C12 myotubes. ATP luminescence, 48 h; scaled: DMSO 0, geranylgeraniol control 100. rescue of ATP level, % at 7.49 µM. hit rate 0.78% among 330,000. AID 602340;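 active = mean ATP rescue above about 67%, or every replicate alone reaching that limit, limit read from the data, passing the limit was not always enough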;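 also: myotubes were challenged with 10 µM simvastatin during compound exposure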
Wnt bcat act – Wnt/beta-catenin pathway activation | activation, % at 9.35 µM | hit rate 1.2% among 300,000 | Wnt/beta-catenin reporter cell assay, activator, plate reader; in the data active = activation above about 30%, passing the limit was not always enough
Numbers stand for hits; . = inactive; ? = inconclusive; / = not tested or not shown.

SMILES | esBAF inh | MITF act | Statin myotox sup | Wnt bcat act
CCOC(=O)c1cc2c(s1)-c1c(C)cccc1OC2 | 64.2 | / | . | .
CCCc1nnc(N2C(=O)c3cccc4cccc(c34)C2=O)s1 | . | . | 85 | .
COc1ccc2oc(C(=O)c3ccccc3)c(N)c2c1 | / | / | / | 74
Cn1nnnc1SCC(=O)Nc1nc2c(s1)CCCC2 | . | 93 | . | ?
Cc1onc(C(=O)N2CCC(C(N)=O)CC2)c1-c1ccccc1Cl | . | . | 92 | .
O=C(Nc1nccs1)c1ccc(COc2ccccc2)o1 | 52 | / | . | .
N/C(=N\OC(=O)c1ccccc1)c1cccnc1 | 56.3 | . | . | 51.2
C[C@H]1CN([C@@H](C)CO)C(=O)Cc2cc(NC(=O)Nc3ccc(C(F)(F)F)cc3)ccc2O[C@H]1CN(C)C(=O)Nc1ccc(F)cc1 | . | / | 83 | /
COc1ccc(C(=O)c2oc3ccccc3c2N)cc1 | . | . | . | /
Cc1ccc(OS(=O)(=O)c2ccccc2)c(/C=N/N=C2\NC(=O)C(C)S2)c1 (stereo unspecified) | . | . | 134 | /
CC(=O)c1ccc(OCC(O)CN2CCN(CC(O)COc3ccc(C(C)=O)cc3)CC2)cc1 (stereo unspecified) | . | . | 109 | .
COC(=O)c1c(-c2cc(OC)cc(OC)c2)sc2ccc(OC)cc12 | . | . | . | .
C[C@@H]1CN([C@@H](C)CO)C(=O)c2cc(NC(=O)CCCN(C)C)ccc2O[C@H]1CN(C)C(=O)NC1CCCCC1 | . | / | . | /
CCOC(=O)C(Cc1c[nH]c2ccccc12)NC(=O)c1ccccc1Br (stereo unspecified) | 74 | / | . | .
COCCNc1oc(/C=C/c2ccccc2)nc1C#N | / | 103 | / | 46
Cc1ccc(CNC(=O)CN(C2CCCCC2)S(C)(=O)=O)cc1 | . | . | . | /
OCCN(/C=N/c1nc(-c2ccc(Br)cc2)cs1)CCO | 41 | . | / | .
COc1ccc(-c2cn3cc(Cl)ccc3n2)cc1OC | 69 | . | . | .
CO[C@H]1CC[C@@H]2CCN(C)C(=O)C[C@@H](c3ccccc3)CN(C)C(=O)c3cc(C#N)ccc3OC[C@H]1O2 | . | / | . | /
CCS(=O)(=O)Nc1ccc2c(c1)C(=O)N(C)C[C@H](OC)[C@@H](C)CN(C)[C@H](C)CO2 | . | / | . | /
COc1cc(CCC(=O)OCc2ccccc2C#N)cc(OC)c1OC | . | . | . | .
CCC(=O)Nc1ccc2c(c1)C(=O)N(C)C[C@@H](OC)[C@@H](C)CN(C(=O)c1ccc(F)cc1)[C@@H](C)CO2 | . | / | . | /
Cc1cc(C)nc(N2CCCC(C(=O)NCc3cccs3)C2)n1 (stereo unspecified) | . | . | 127 | .
O=C(O)C(=O)/C(=C\c1cccc(Cl)c1)c1ccc2ccccc2n1 | 78 | . | . | 40
Oc1csc(Cc2nc(-c3ccc(-c4ccccc4)cc3)cs2)n1 | . | . | . | /
SMILES | esBAF inh | MITF act | Statin myotox sup | Wnt bcat act
C[C@@H]1CN([C@@H](C)CO)C(=O)Cc2cc(NC(=O)Cc3cn(C)c4ccccc34)ccc2O[C@H]1CN(C)C(=O)Nc1ccccc1 | . | / | . | /
O=C(CCSc1ccc(Cl)cc1)NC1CCCCC1 | / | . | / | /
N#CCSc1nnc(-c2sc3ccccc3c2Cl)o1 | / | . | / | /
C[C@H]1CN([C@@H](C)CO)C(=O)c2cccc(NS(=O)(=O)c3cccs3)c2O[C@@H]1CN(C)Cc1ccc(Oc2ccccc2)cc1 | . | / | 83.2 | /
CSc1nccc(N/N=C/c2ccccc2)n1 | . | 97 | . | 37
Cc1noc(C)c1S(=O)(=O)Nc1ccc2c(c1)C(=O)N([C@@H](C)CO)C[C@@H](C)[C@@H](CN(C)Cc1ccc(C(F)(F)F)cc1)OCCCC[C@@H](C)O2 | . | / | / | /
O=c1c2ccccc2nnn1Cc1ccccc1 | . | . | . | .
O=C(Cn1cnc2c(cnn2-c2ccccc2)c1=O)NCCc1ccccc1 | . | . | . | /
O=C(Nc1ccccc1Cl)c1ccccc1Cl | . | . | . | .
CC(C)CC#Cc1cnc2c(c1)C(=O)N([C@@H](C)CO)C[C@@H](C)[C@@H](CN(C)Cc1ccccc1F)O2 | . | / | . | /
Cc1occc1C(=O)NNC(=O)c1ccccc1F | / | . | / | 37.3
Cc1ccc(NC(=O)c2cc3ccccc3o2)cc1Cl | ? | 104 | . | .
COc1ccc(C/C(C)=N/NC(=S)Nc2ccc(Cl)cc2)cc1 | . | . | . | .
Cc1cc(C)c2c(N)c(C(=O)Nc3ccccc3Cl)sc2n1 | / | / | / | .
O=C(C[C@H]1C=C[C@H](NC(=O)C2CC2)[C@H](CO)O1)NC1CCC1 | . | / | . | /
Cc1noc(C)c1NC(=O)Nc1cccc2c1O[C@H](CN(C)C(=O)Nc1ccc(F)cc1)[C@H](C)CN([C@H](C)CO)C2=O | . | / | / | /
